Records with an inconclusive call do not appear. Active and inactive are the calls of the source. Calls follow the shape of the dose curve; as a rule, active = well fitted curve in the direction sought with a large enough effect; inconclusive = small, poorly fitted or top-dose-only effect, or another doubt; inactive = no such curve, though single readings can be large; an effect the other way counts as inactive or inconclusive.
Columns and labels:
[1] = biological target: Cellular tumor antigen p53 (Homo sapiens) (UniProt P04637); test: Primary qHTS for small molecule compounds that upregulate eGFP-tagged delta133p53alpha (in N-terminal) cells. (AID 2060322); details: NCI-H358 eGFP-delta133p53alpha fluorescence, 24 h; activation: stronger effect = higher value;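 also: series mostly up to about 56 µM; 0% = DMSO vehicle and 100% = reference activator; nearly all actives have a fitted effect of over 75% in size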
Outline: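 NCI-H358 cells pre-induced 24 h with 10 ng/ml doxycycline to express N-terminal eGFP-delta133p53alpha, then dosed 24 h at 37C without doxycycline; fixed, Hoechst-stained, GFP intensity by laser scanning cytometry, normalized to DMSO (0%) and 57.5 uM 5-azacytidine (100%).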

[2] = biological target: Aldehyde dehydrogenase, mitochondrial (Homo sapiens) (UniProt P05091); test: qHTS for Inhibitors of the Aldehyde Dehydrogenase Family (ALDH2) Primary screen (AID 2061308);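 also: plate controls were vehicle for no effect and reference inhibitor for full effect; nearly all actives have a fitted effect of over 55% in size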
[3] = biological target: Retinaldehyde dehydrogenase 3 (Homo sapiens) (UniProt P47895); test: qHTS for Inhibitors of the Aldehyde Dehydrogenase Family (ALDH1A3) Primary screen (AID 2061315);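 also: plate controls were DMSO vehicle for no effect and reference inhibitor for full effect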

Cellular tumor antigen p53 (Homo sapiens), sequence (P04637 whole entry, looked up): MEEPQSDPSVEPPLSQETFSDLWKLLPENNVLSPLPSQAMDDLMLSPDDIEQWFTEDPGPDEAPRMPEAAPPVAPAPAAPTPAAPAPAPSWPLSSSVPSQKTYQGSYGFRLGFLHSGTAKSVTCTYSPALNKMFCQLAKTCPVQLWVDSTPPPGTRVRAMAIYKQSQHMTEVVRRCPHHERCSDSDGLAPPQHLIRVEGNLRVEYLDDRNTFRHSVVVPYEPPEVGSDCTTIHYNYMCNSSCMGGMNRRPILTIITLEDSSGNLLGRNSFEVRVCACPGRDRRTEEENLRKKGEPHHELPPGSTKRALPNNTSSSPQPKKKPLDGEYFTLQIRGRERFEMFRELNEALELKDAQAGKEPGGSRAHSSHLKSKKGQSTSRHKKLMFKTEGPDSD

N#Cc1c[nH]c2c(C(=O)N3CCN(CCc4ccc(F)cc4)CC3)cccc12
inactive: activation [1] -18.8% | Potency [2] | Potency [3]

CO[C@H]1C=C2C(CC[C@H](O[C@@H]3O[C@H](CO)[C@@H](O)[C@@H](O)[C@H]3O)C2(C)C)[C@]2(C)CC[C@]3(C)C([C@H](C)C(O)C(C=C(C)C)O[C@@H]4O[C@H](CO)[C@@H](O)[C@@H](O)[C@H]4O)CC[C@@]3(C)C12 (stereo partly drawn)
inactive: activation [1] 0.763% | Potency [2] | Potency [3]

CC(=O)OC1C(CO)OC(O[C@H]2[C@H](OC(=O)[C@]34CCC(C)(C)C[C@H]3C3=CCC5[C@@]6(C)CC[C@H](O[C@@H]7O[C@H](C(=O)O)[C@@H](O)[C@H](O[C@@H]8OC[C@@H](O)[C@H](O)[C@H]8O)[C@H]7O[C@@H]7O[C@H](CO)[C@H](O)[C@H](O)[C@H]7O)[C@@](C)(C=O)C6CC[C@@]5(C)[C@]3(C)C[C@H]4O)O[C@H](C)[C@H](OC3OC(C)C(OC4OCC(O)C(O)C4O)C(O)C3O)[C@@H]2O)C(O)C1O (stereo partly drawn)
inactive: activation [1] 4.58% | activity change, negative = inhibition [2] -12.7% [at 11.2 µM] | activity change, negative = inhibition [3] 4.72% [at 11.2 µM]

COc1cc2occc2c(O[C@@H]2O[C@H](CO)[C@@H](O)[C@H](O)[C@H]2O)c1CCC(=O)O
inactive: activation [1] 9.16% | Potency [2] | Potency [3]

CC(=O)OC(C)(C)/C=C/C(=O)C(C)(O)C1C(O)CC2(C)C3CC=C(C(C)(C)C(=O)O)C(CC(=O)O)C3(C)C(=O)CC12C (stereo not drawn)
inactive: activation [1] -3.82% | Potency [2] | Potency [3]

C[C@@H]1O[C@@H](O[C@@H]2[C@@H](O)[C@H](O[C@H]3[C@H](O[C@H]4CC[C@@]5(C)C(CC[C@]6(C)C5CC=C5[C@@H]7CC(C)(C)CC[C@]7(C(=O)O[C@@H]7O[C@H](CO)[C@@H](O)[C@H](O)[C@H]7O[C@@H]7O[C@@H](C)[C@H](O[C@@H]8O[C@@H](C)[C@H](O)[C@@H](O)[C@H]8O)[C@@H](O)[C@H]7O)CC[C@]56C)[C@@]4(C)CO)O[C@H](C(=O)O)[C@@H](O)[C@@H]3O)O[C@H](CO)[C@H]2O)[C@H](O)[C@H](O)[C@H]1O (stereo partly drawn)
inactive: activation [1] -9.16% | activity change, negative = inhibition [2] 7.29% [at 11.2 µM] | activity change, negative = inhibition [3] -3.36% [at 11.2 µM]

From PubChem BioAssay (NCATS)
